# Data published in PubChem BioAssay AID2075 (NMMLSC, 2009).
# Activity calls are given as the source filed them. No rule for the calls is given here.
# Biological target: Apoptosis regulator Bcl-2 (Homo sapiens) (UniProt P10415)
# Test: Bcl-2 Bim peptide interaction hit potency – biochemical, dose response, multiplexed HTS hits, confirmation (AID 2075)
# Sequence of Apoptosis regulator Bcl-2 (Homo sapiens) (P10415 whole entry, looked up): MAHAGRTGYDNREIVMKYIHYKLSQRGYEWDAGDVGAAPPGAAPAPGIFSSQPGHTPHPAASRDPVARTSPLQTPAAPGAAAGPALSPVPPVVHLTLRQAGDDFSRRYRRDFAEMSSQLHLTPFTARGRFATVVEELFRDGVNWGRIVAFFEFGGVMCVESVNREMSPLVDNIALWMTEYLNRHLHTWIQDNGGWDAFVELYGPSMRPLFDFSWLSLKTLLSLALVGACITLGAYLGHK
smiles,measurement,value
O=C1NC(=O)C(=Cc2ccc(-c3cc(Cl)ccc3[N+](=O)[O-])o2)C(=O)N1,outcome,inactive
